Experimental data as given in PubChem BioAssay (NCATS).
Inconclusive results are not listed. Unless noted, calls follow the shape of the dose curve; as a rule, active = well fitted curve in either direction with a large enough effect (not every such curve was filed as active); inconclusive = small, poorly fitted or top-dose-only effect, or another doubt; inactive = flat fitted curve, though single readings scatter.

What was measured:
[1] = AP1 Signaling Pathway (AID 357); details: ME-180 AP-1-bla reporter, EGF-induced, beta-lactamase ratio, 5 h; at 17.2 µM (top of the series) unless noted;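 also: ME-180 reporter cells stimulated with EGF at its EC50 level; % is scaled to controls: 0 for no effect and ±100 for the full control effect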
Procedure, shortened: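 First, ME-180 AP-1-bla cells were cultured overnight at 37 °C in low-serum Opti-MEM. Next, titrated compounds with EC50 EGF were incubated 5 hours. Finally, CCF4 was added for 2.5 hours and the 460/530 nm ratio recorded.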

[2] = NFAT Signaling Pathway (AID 444); details: Jurkat NFAT-bla M1, carbachol, beta-lactamase ratio, 5 h; at 17.2 µM (top of the series) unless noted;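 also: carbachol stimulus at about its EC50 of 1 µM final; % is scaled to controls: 0 for no effect and ±100 for the full control effect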
Procedure, shortened: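 Read-out: CCF4 FRET ratio (460 nm/530 nm) after 1 h RT dye loading, used for %activity and AC50 from titration series. Cells: Jurkat NFAT-β-lactamase/M1 line, treated with compound plus 1 uM carbachol for 5 h, 37 °C.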

[3] = Stat Signaling Pathway (AID 446); details: ME-180 (cervical carcinoma) SIE beta-lactamase reporter, IL-6 stimulated, 5 h; at 17.2 µM (top of the series) unless noted;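 also: ME-180 cervical cancer cells given 40 pM IL-6 alongside compound; SIE-controlled beta-lactamase reporter measured as 460/530 nm FRET emission ratio; % is scaled to controls: 0 for no effect and ±100 for the full control effect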
Procedure, shortened: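 FRET read-out (405 nm excitation, 460/530 nm emission) of a beta-lactamase reporter under a STAT-inducible element in ME-180 cervical carcinoma cells. Cells with compound receive 40 pM IL-6 for 5 h. Values are normalised to AC90 stimulation and AC90 JAK-inhibitor controls.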

[4] = molecular target: Glucocorticoid receptor (Homo sapiens) (UniProt P04150); experiment: GR-GFP Redistribution (AID 450;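 active = compounds whose dose series gives a full or clear partial fitted curve of increased nuclear translocation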; also: potency is read from the fitted curve at half-maximal effect)
Chain of Glucocorticoid receptor (Homo sapiens) (P04150 whole entry, looked up): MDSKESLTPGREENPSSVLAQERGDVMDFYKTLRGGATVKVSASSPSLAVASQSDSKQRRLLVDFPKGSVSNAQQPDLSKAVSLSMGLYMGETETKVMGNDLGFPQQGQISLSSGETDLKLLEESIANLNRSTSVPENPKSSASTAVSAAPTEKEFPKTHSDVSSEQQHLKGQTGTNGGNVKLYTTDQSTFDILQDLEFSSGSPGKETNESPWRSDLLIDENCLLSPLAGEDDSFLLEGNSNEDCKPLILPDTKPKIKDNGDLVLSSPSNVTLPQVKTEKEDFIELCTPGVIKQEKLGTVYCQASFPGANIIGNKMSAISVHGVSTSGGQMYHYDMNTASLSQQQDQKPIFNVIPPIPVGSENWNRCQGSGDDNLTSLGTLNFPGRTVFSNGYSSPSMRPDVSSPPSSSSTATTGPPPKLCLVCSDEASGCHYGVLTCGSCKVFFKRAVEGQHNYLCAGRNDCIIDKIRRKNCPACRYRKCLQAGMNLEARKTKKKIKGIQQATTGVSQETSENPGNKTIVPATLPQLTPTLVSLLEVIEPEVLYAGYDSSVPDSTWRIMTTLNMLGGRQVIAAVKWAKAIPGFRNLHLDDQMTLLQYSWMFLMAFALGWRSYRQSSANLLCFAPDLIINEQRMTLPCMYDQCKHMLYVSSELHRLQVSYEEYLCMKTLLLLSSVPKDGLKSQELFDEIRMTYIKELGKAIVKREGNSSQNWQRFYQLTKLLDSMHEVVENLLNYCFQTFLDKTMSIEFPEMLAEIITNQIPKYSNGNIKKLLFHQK

COc1cc(C)nc(Nc2nc(C)c(C(C)=O)s2)n1
inactive: activity change, negative = inhibition [1] 12.9% | activity change, negative = inhibition [2] -2.73% | activity, negative = inhibition [3] 4.9% | Potency [4] > 20.6 µM

Cc1occc(=O)c1OC(=O)Nc1ccccc1
inactive: activity change, negative = inhibition [1] 9.9% | activity change, negative = inhibition [2] 1.25% | activity, negative = inhibition [3] 7.55% | Potency [4] > 20.6 µM

COc1ccc(/C(O)=C2/C(=O)C(=O)N(CCN3CCOCC3)C2c2ccccn2)cc1OC (centres undefined)
inactive: activity change, negative = inhibition [1] 3.25% | activity change, negative = inhibition [2] -11% | activity, negative = inhibition [3] -5.39% | Potency [4] > 20.6 µM

COc1ccc(-n2ncc3c(N4CCC(C(N)=O)CC4)ncnc32)cc1
inactive: activity change, negative = inhibition [1] -0.0678% | activity change, negative = inhibition [2] 6% | activity, negative = inhibition [3] -1.03% | Potency [4] > 20.6 µM

COc1ccc(CN2CCC(=O)NC2=O)cc1
inactive: activity change, negative = inhibition [1] 9.75% | activity change, negative = inhibition [2] -0.653% | activity, negative = inhibition [3] 9.56% | Potency [4] > 20.6 µM

CCOC(=O)c1[nH]c2cc3c(cc2c1NC(=O)CN1CCC(C)CC1)OCO3
inactive: activity change, negative = inhibition [1] -11.2% | activity change, negative = inhibition [2] 3.83% | activity, negative = inhibition [3] -3.19% | Potency [4] > 20.6 µM

CC(C)Oc1ccc(/C(O)=C2/C(=O)C(=O)N(CCN(C)C)C2c2ccco2)cc1 (centres undefined)
inactive: activity change, negative = inhibition [1] -1.52% | activity change, negative = inhibition [2] -2.83% | activity, negative = inhibition [3] 8.49% | Potency [4] > 20.6 µM

COC(=O)CCc1c(C)[nH]c(C(=O)OCc2ccccc2)c1C
inactive: activity change, negative = inhibition [1] -13.9% | activity change, negative = inhibition [2] -4.78% | activity, negative = inhibition [3] 5.36% | Potency [4] > 20.6 µM

COc1ccc(/C(O)=C2/C(=O)C(=O)N(CCCN(C)C)C2c2ccccc2)cc1Cl (centres undefined)
inactive: activity change, negative = inhibition [1] 8.68% | activity change, negative = inhibition [2] -3.88% | activity, negative = inhibition [3] 12.1% | Potency [4] > 20.6 µM

COc1cccc(/C(O)=C2\C(=O)C(=O)N(c3ccccn3)C2c2ccccc2OC)c1 (centres undefined)
inactive: activity change, negative = inhibition [1] -8.01% | activity change, negative = inhibition [2] 11.4% | activity, negative = inhibition [3] 1.49% | Potency [4] > 20.6 µM

CSCCC(CO)NC(=O)OCc1ccccc1 (centres undefined)
inactive: activity change, negative = inhibition [1] 0.666% | activity change, negative = inhibition [2] -0.945% | activity, negative = inhibition [3] 2.15% | Potency [4] > 20.6 µM

CCOC(=O)Cn1c(SC)nc2sc3c(c2c1=O)CC(C)(C)OC3
inactive: activity change, negative = inhibition [1] 3.62% | activity change, negative = inhibition [2] 10.2% | activity, negative = inhibition [3] -3.19% | Potency [4] > 20.6 µM

Cc1cc(=O)oc(C)c1C(=O)Nc1ccc2nsnc2c1
inactive: activity change, negative = inhibition [1] 6.72% | activity change, negative = inhibition [2] -6.31% | activity, negative = inhibition [3] 8.13% | Potency [4] > 20.6 µM

CC(C)(C)NC(=O)CSc1nsc(SCC(=O)NC(C)(C)C)c1C#N
inactive: activity change, negative = inhibition [1] -5.49% | activity change, negative = inhibition [2] -10.2% | activity, negative = inhibition [3] 3.19% | Potency [4] > 20.6 µM

Nc1nnnn1/N=C/c1cccs1
inactive: activity change, negative = inhibition [1] 7.92% | activity change, negative = inhibition [2] -9.98% | activity, negative = inhibition [3] 2.51% | Potency [4] > 20.6 µM

COc1ccc(-c2nc3n(c2Br)CCC3)cc1
inactive: activity change, negative = inhibition [1] -3.45% | activity change, negative = inhibition [2] 1.51% | activity, negative = inhibition [3] 0.643% | Potency [4] > 20.6 µM

Cc1c(C(=O)O)c(=S)sn1CCOc1ccccc1
inactive: activity change, negative = inhibition [1] -0.1% | activity change, negative = inhibition [2] 10.4% | activity, negative = inhibition [3] 5.37% | Potency [4] > 20.6 µM

COc1cccc(-c2nnc3sc(-c4ccc(Cl)cc4)nn23)c1
inactive: activity change, negative = inhibition [1] 5.29% | activity change, negative = inhibition [2] -1.08% | activity, negative = inhibition [3] 11.1% | Potency [4] > 20.6 µM

O=C(O)CC(C(=O)N(c1ccccc1)c1ccccc1)N1CCOCC1 (centres undefined)
inactive: activity change, negative = inhibition [1] -5.33% | activity change, negative = inhibition [2] -0.593% | activity, negative = inhibition [3] 8.75% | Potency [4] > 20.6 µM

Cn1c(=O)c2c(nc(N3CCN(Cc4ccccc4)CC3)n2CC(=O)c2ccccc2)n(C)c1=O
inactive: activity change, negative = inhibition [1] -9.66% | activity change, negative = inhibition [2] -8.82% | activity, negative = inhibition [3] 0.621% | Potency [4] > 20.6 µM

O=C(O)c1cnn2c(C(F)(F)F)cc(-c3ccco3)nc12
inactive: activity change, negative = inhibition [1] 11% | activity change, negative = inhibition [2] 1.41% | activity, negative = inhibition [3] 16.2% | Potency [4] > 20.6 µM

CC(=O)c1c(C(C)=O)c(C)n(NC(=O)c2ccncc2)c1C
inactive: activity change, negative = inhibition [1] 2.53% | activity change, negative = inhibition [2] 3.09% | activity, negative = inhibition [3] 17% | Potency [4] > 20.6 µM

CCC(=O)OC1=C2C(=Nc3c(c(=O)n(C)c(=O)n3C)C2c2ccccc2)c2ccccc21 (centres undefined)
inactive: activity change, negative = inhibition [1] 8.9% | activity change, negative = inhibition [2] -4% | activity, negative = inhibition [3] 14.9% | Potency [4] > 20.6 µM

CCN1CCc2c(C#N)c(N3CCOCC3)nc(NCCO)c2C1
inactive: activity change, negative = inhibition [1] 0.329% | activity change, negative = inhibition [2] 3.49% | activity, negative = inhibition [3] 11.3% | Potency [4] > 20.6 µM

CCC(NC(=O)NC1=NCCS1)(C(F)(F)F)C(F)(F)F
inactive: activity change, negative = inhibition [1] 8.03% | activity change, negative = inhibition [2] -10% | activity, negative = inhibition [3] 15.4% | Potency [4] > 20.6 µM

COC(=O)CCc1c(C)[nH]c(=S)[nH]c1=O
inactive: activity change, negative = inhibition [1] 7.36% | activity change, negative = inhibition [2] 14.4% | activity, negative = inhibition [3] 1.45% | Potency [4] > 20.6 µM
